FMDV antiviral: antivirals against foot and mouth disease virus. FMDV antiviral cell-based qHTS. Potency, µM (top dose mostly 57.9 µM), without a hit: at the top dose activity change, negative = inhibition, hits mostly inhibitors. actives 1.2% (n = 410,000); calls by dose curve; tested in HEK293T cells; also: read-out not given here; potency is read from the fitted curve at half-maximal effect; nearly all actives have a fitted effect of over 45% in size
MARV entry inh: blocks Marburg virus binding to or entry into cells | Marburg virus pseudotyped entry inhibition, cell reporter | Potency, µM (top dose mostly 37.8 µM), inactives show at the highest dose activity change, negative = inhibition, usual class: inhibitors | actives 1.8% (n = 300,000); calls by dose curve; tested in HEK293 cells; also: potency is read from the fitted curve at half-maximal effect
Vaccinia mCherry: inhibitors of vaccinia virus infection (mCherry reporter signal). Vaccinia virus mCherry reporter infection, fluorescence. actives 0.63% (n = 310,000). Potency, µM (top dose mostly 36.5 µM), for the others: top-dose activity change, negative = inhibition, hits mostly inhibitors; calls by dose curve; tested in A549 cells; also: potency is read from the fitted curve at half-maximal effect; nearly all actives have a fitted effect of over 35% in size
Vaccinia Venus: inhibitors of vaccinia virus (Venus reporter). Vaccinia virus Venus reporter expression, fluorescence. Potency, µM (highest dose often 36.5 µM), inactives show at the highest dose activity change, negative = inhibition, hits mostly inhibitors. actives 0.46% (n = 330,000). AID 720580; calls by dose curve; tested in A549 cells; also: potency is read from the fitted curve at half-maximal effect; nearly all actives have a fitted effect of over 30% in size
HCMV inh: human cytomegalovirus inhibition | AID 1259415 | actives 4.5% (n = 410,000) | HFF cells, HCMV-luciferase reporter, 72 h; hits give low values | activity change, negative = inhibition, % at 57.5 µM; in the data active = activity change below about -60%; inconclusive = no clear call, values can overlap the other calls; inactive = above about -39%
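Cell-based, HFFs, 1000 cells/well, 16 h 37C; cpds in DMSO + HCMV-luc, MOI 1 PFU/cell; 72 h 37C; OneGlo luminescence after 5 min RT; norm. to buffer vs Salinomycin 10uM.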
LASV entry inh: inhibitors of Lassa virus binding or cell entry; Lassa virus pseudotype entry inhibition, cell reporter; Potency, µM (titrated, usually from 37.9 µM), for inactives: top-dose activity change, negative = inhibition, usual class: inhibitors; actives 1.2% (n = 300,000); AID 540256; calls by dose curve; tested in HEK293 cells; also: potency is read from the fitted curve at half-maximal effect; nearly all actives have a fitted effect of over 50% in size
An asterisk follows results filed as active; [ ] = remark or other dose. Sampled rows, rich in hits. Any-hit rate of the full collection: about 6.5%. % is scaled to controls: 0 for no effect and ±100 for the full control effect.

Results for C[C@H]1[C@@H](NC(=O)Nc2cccc(C#N)c2)CC[C@@]23CCCN2C(=O)CCC[C@@H]13 ?
HCMV inh: 12

How did CC(C)C[C@H](NC(=O)c1nc[nH]c1C(=O)NCC(=O)OC(C)(C)C)C(=O)OCc1ccccc1 do in these assays?
FMDV antiviral: -26%; Vaccinia mCherry: inconclusive; Vaccinia Venus: -3%; HCMV inh: 40

How did COc1ccc(NC(=O)c2cccc(Oc3ccc([N+](=O)[O-])cc3Cl)c2)cc1 do in these assays?
FMDV antiviral: -6%; MARV entry inh: inconclusive; Vaccinia mCherry: inconclusive; Vaccinia Venus: -21%; HCMV inh: -87*; LASV entry inh: inconclusive

How did COc1ccc(-c2cn[nH]c2-c2ccc(OCc3ccc(F)cc3)cc2O)cc1OC do in these assays?
FMDV antiviral: 25µM*; MARV entry inh: inconclusive; Vaccinia mCherry: -22%; Vaccinia Venus: -27%; HCMV inh: inconclusive; LASV entry inh: inconclusive

What do the screens show for `Cc1ccccc1N1CCN(C2CCCN(C(=O)c3cn4cccc(C)c4n3)C2)CC1` (stereo unspecified)?
FMDV antiviral: 45µM*; HCMV inh: -32

Results for CCOC(=O)N1CCN(S(=O)(=O)c2ccc(C(=O)N(CCN(CC)CC)c3nc4c(C)cccc4s3)cc2)CC1 ?
FMDV antiviral: -14%; MARV entry inh: inconclusive; Vaccinia mCherry: -23%; Vaccinia Venus: -10%; HCMV inh: 20; LASV entry inh: 0%

Results for c1ccc(CCNc2ccc3c(c2)Cc2ccccc2-3)nc1 ?
FMDV antiviral: 29%; MARV entry inh: 1µM*; Vaccinia mCherry: inconclusive; Vaccinia Venus: 27%; HCMV inh: 13; LASV entry inh: inconclusive

Results for COc1ccccc1C1CCN(C(=O)c2cnn(-c3ccccc3)c2C)CC1 ?
FMDV antiviral: 40µM*; HCMV inh: -1

Results for CCOC(=O)C1=C(CN2CCN(c3ccc(Cl)cc3)CC2)NC(=O)NC1c1ccc(F)cc1 (stereo unspecified) ?
FMDV antiviral: inconclusive; Vaccinia mCherry: inconclusive; Vaccinia Venus: inconclusive; HCMV inh: -36; LASV entry inh: inconclusive

Results for CNC(=O)Oc1cccc(-c2cn3cc(OC(=O)NC)ccc3n2)c1 ?
FMDV antiviral: 0%; MARV entry inh: inconclusive; Vaccinia mCherry: -21%; Vaccinia Venus: -10%; HCMV inh: 30; LASV entry inh: inconclusive

How did Cc1ccc(/C=C2\SC(=S)N(CCCC(=O)NNC(=O)c3ccccc3O)C2=O)cc1 do in these assays?
FMDV antiviral: 8.9µM*; HCMV inh: -93*

How did Cc1cc(=O)n2c(sc3ccccc32)c1C#N do in these assays?
FMDV antiviral: 0%; MARV entry inh: 10%[46.1 µM]; Vaccinia mCherry: inactive; Vaccinia Venus: -9%; HCMV inh: -91*; LASV entry inh: 4%

Results for CN(Cc1ccc(Cl)c(Cl)c1)C(=O)C1CSC2(C)CCC(=O)N12 (stereo unspecified) ?
FMDV antiviral: -17%; HCMV inh: -82*

Results for COc1ccc(-c2csc(NC(=O)c3ccc(N4C(=O)CCC4=O)cc3)n2)cc1 ?
FMDV antiviral: inconclusive; MARV entry inh: -8%; HCMV inh: -67*; LASV entry inh: 2%

What do the screens show for `Cc1ccc(-n2c(SCC(=O)Nc3c(C)cccc3C)nc(O)c(C)c2=O)cc1`?
FMDV antiviral: -16%; MARV entry inh: 1%[46.1 µM]; Vaccinia mCherry: -7%; Vaccinia Venus: -6%; HCMV inh: 32; LASV entry inh: inconclusive

Results for COc1ccc(N2CCN(C(=O)C3CCCN(S(=O)(=O)c4ccc5c(c4)oc(=O)n5C)C3)CC2)cc1 (stereo unspecified) ?
FMDV antiviral: inconclusive; MARV entry inh: -14%[46.1 µM]; Vaccinia mCherry: -14%; Vaccinia Venus: -8%; HCMV inh: -11; LASV entry inh: 8%[46.1 µM]

What do the screens show for `COc1ccc(OC)c(CN2C[C@H](Sc3ccc(F)cc3)C[C@H]2C(=O)N(C)C)c1`?
FMDV antiviral: -7%; Vaccinia mCherry: -18%; Vaccinia Venus: -11%

What do the screens show for `Cc1c(C(=O)NCc2ccc(C(F)(F)F)cc2)sc(=O)n1Cc1ccc(S(=O)(=O)N(C)C)cc1`?
FMDV antiviral: inconclusive; Vaccinia mCherry: -7%; Vaccinia Venus: -22%; HCMV inh: -73*
